Screening data from PubChem.
Sampled rows, rich in hits. Any-hit rate of the full collection: about 0.99%.
TRPV1 ag: human TRPV1 agonism | actives 0.19% (n = 320,000) | activation, % at 8.33 µM | Q8NER1 | TRPV1-expressing cells, Fluo-8 calcium influx, agonist mode; in the data active = activation above about 80%; inconclusive = between about 30% and that limit; also: 0% is about no effect
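Fluo-8 calcium influx in TRPV1-expressing cells, kinetic read (ex 480/em 520 nm). Compound added and read 3 min for agonist activity, followed by capsaicin at EC20 final and 2 min further read for enhancement.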
TRPV1 PAM: human TRPV1 potentiation; AID 540277; Q8NER1; TRPV1-expressing cells, Fluo-8 calcium influx, capsaicin EC20 potentiation; potentiation, % at 8.33 µM; actives 0.02% (n = 320,000); in the data active = potentiation above about 80%; inconclusive = between about 30% and that limit; also: 0% is about no effect
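Cells expressing TRPV1 were dye-loaded with Fluo-8 and read kinetically: 10 s baseline, 3 min after compound (agonist portion), then 2 min after EC20 capsaicin (allosteric enhancer portion). Calcium-bound dye fluorescence at 480/520 nm.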
TRHR PAM: TRH receptor (human) allosteric enhancement. P34981. TRHR cells, fluo-8 calcium fluorescence, EC20 TRH enhancement. enhancement, % at 2 µM. actives 0.66% (n = 360,000); in the data active = enhancement above about 30%; also: 0% is about no effect
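Enhancer read-out: after compound pinning and an initial kinetic agonist-mode read, an EC20 of TRH (10 nM final) was injected and fluo-8 calcium signal (Ex 480/Em 530) followed at 1 s/cycle for 100 cycles in TRHR-expressing cells.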
TRPML1 blocker: human mucolipin-1 channel inhibition | Q9GZU1 | TRPML1-inducible cells, Ca2+ dye fluorescence, FDSS; active compounds read low; inhibition of EC80 agonist-evoked calcium signal | activity change, negative = inhibition, % (no concentration beside the values) | actives 0.02% (n = 390,000); in the data active = activity change below about -50%; inconclusive = between about -30% and that limit;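 also: stimulus is agonist 54-4 at its EC80 concentration; % is scaled to controls: 0 for no effect and ±100 for the full control effect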
Target sequence (Q9GZU1 whole entry, looked up): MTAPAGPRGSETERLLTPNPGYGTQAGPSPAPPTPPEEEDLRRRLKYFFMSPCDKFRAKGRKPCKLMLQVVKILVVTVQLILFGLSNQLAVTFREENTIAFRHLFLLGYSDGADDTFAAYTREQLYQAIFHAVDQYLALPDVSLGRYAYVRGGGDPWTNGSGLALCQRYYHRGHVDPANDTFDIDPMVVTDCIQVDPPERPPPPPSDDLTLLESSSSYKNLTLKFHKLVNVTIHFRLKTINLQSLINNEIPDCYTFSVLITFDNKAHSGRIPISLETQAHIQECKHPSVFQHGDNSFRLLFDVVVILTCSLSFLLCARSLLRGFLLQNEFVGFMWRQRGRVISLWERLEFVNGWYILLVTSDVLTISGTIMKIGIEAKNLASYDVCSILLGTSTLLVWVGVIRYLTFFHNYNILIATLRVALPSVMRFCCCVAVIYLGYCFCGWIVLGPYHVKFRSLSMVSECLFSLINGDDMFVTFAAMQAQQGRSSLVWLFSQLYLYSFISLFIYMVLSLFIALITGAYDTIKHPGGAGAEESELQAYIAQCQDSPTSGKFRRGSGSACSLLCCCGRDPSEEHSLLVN
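Tet-induced TRPML1-DL cells loaded with Ca8 no-wash calcium dye were read kinetically on FDSS. Compound addition was followed by EC80 agonist 54-4 (4 uM final); inhibition was read over 110 s.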
TRPML1 ag: human mucolipin-1 channel agonism. Q9GZU1. activation, % (test concentration not listed). actives 0.12% (n = 410,000). TRPML1-expressing cells, Ca2+ dye fluorescence, FDSS; in the data active = activation above about 50%; inconclusive = mostly about 30% to 49%; also: 0% is about no effect
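Agonist activity was taken from a 110 s kinetic Ca2+ dye read on the FDSS after pinning compounds onto TRPML1-DL cells. The cells were seeded at 1,500/well with Tet inducer, incubated about 16 h, then dye-loaded at room temperature.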
TRHR agonist: agonists of human TRH receptor. TRHR cells, calcium flux fluo-8, FDSS agonist mode. AID 493084. actives 0.18% (n = 360,000). activation, % at 2 µM; in the data active = activation above about 30%; also: 0% is about no effect
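In this calcium-flux screen, cells bearing human TRHR are dye-loaded with fluo-8, baselined for 10 cycles, then exposed to library compounds; positive kinetic calcium responses during the agonist phase mark hits, with TRH as control.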
Numbers without * were called inactive; ? = inconclusive; / = no result shown; ! = not active in a repeat.

SMILES | TRPV1 ag | TRPV1 PAM | TRHR PAM | TRPML1 blocker | TRPML1 ag | TRHR agonist
Cc1ccc(S(=O)(=O)N2CCN(c3nc(-n4cncn4)nc4ccccc34)CC2)cc1 | / | / | / | / | -1 | /
O=C(C[n+]1c(Cl)ccc2ccccc21)c1ccc2ccccc2c1 | / | / | / | / | 0 | /
CCc1cccc(NC(=O)CCc2c(C)nc3c(-c4ccccc4)c(C)nn3c2C)c1 | / | / | 2 | -11 | 1 | 0
CCCSc1nc(O)c(C2OC(=O)c3c2ccc(OC)c3OC)c(=O)n1-c1ccccc1 (configuration not stated) | -3 | 11 | 3 | -12 | -1 | 0
CN(C)c1ccc(/C=C/c2ccnc3c(O)ccc(O)c23)cc1 | / | / | / | / | 0 | /
Cc1ccc(CNC(=O)CCCn2c(=O)c3ccccc3n(CC(=O)Nc3ccc(C)c(C)c3)c2=O)cc1 | / | / | 0 | 27 | -1 | 0
O=C(NCC(c1cccnc1)N1CCN(Cc2ccccc2)CC1)C(=O)Nc1cccc(F)c1 (configuration not stated) | / | / | -2 | 6 | 1 | 0
COc1ccc(NC(=O)/C(C#N)=C\c2ccc(N3CCOCC3)o2)cc1 | ? | -11 | 1 | 2 | 65* | 75*
CCOC(=O)N1CCN(C(=O)COC(=O)Cc2ccc(OC)cc2)CC1 | 1 | 6 | 34* | -7 | -1 | -1
CCc1ccc(NC(=O)Cn2c(=O)c(CNc3ccccc3)cc3cc(OC)c(OC)cc32)cc1 | / | / | 6 | 12 | 1 | -1
CN(C)S(=O)(=O)c1ccc(NC(=O)CN2C(=O)NC3(CCCC3)C2=O)cc1 | 2 | 4 | 36* | 5 | 0 | 1
Cc1ccc(S(=O)(=O)/N=C2/NC(=O)/C(=C\c3cc(Br)cc(Br)c3O)S2)cc1 | ? | -21 | 6 | -11 | ? | 118*
CC(=O)N1N=C(c2ccc(Cl)cc2)OC1(C)C | 12 | -3 | 34* | -7 | 0 | 0
COCCNC(=O)CCc1nnc2ccc(N3CCC(C)CC3)nn12 | 0 | 0 | 31* | / | / | 0
COc1cccc(C(=O)NC(C)CCc2ccccc2)c1 (configuration not stated) | 8 | -6 | 33* | 1 | 0 | -1
CCc1ccc(OCCCC(=O)NCc2ccccc2)cc1 | 83* | -12 | 1 | -21 | 0 | -1
CCOc1c(Nc2ccc(C(C)C)cc2)c(=O)c1=O | 83* | -1 | -2 | 25 | -1 | -1
N#CC1=C(N)OC2=C(CC/C2=C\c2ccccc2Cl)C1c1ccccc1Cl (configuration not stated) | 0 | 17 | 16 | -10 | 2 | 12
O=C(/C=C/c1ccc(F)cc1)Nc1ccc2[nH]c(=O)[nH]c2c1 | 83* | 0 | 17 | 8 | 0 | 0
COc1ccc(C(=O)Nc2ncc(C)s2)cc1S(=O)(=O)N1CCOCC1 | 0 | 7 | 32* | -5 | 1 | 2
CN1/C(=C\C=C(/C#N)C(=O)Nc2ccc(Cl)cc2)C(C)(C)c2ccccc21 | ? | -6 | 8 | -2 | 24 | 46*
Cc1onc(-c2c(Cl)cccc2Cl)c1C(=O)N1CCOCC1 | 1 | 1 | 6 | -4 | -1 | 1
Cc1cccc(N2CCN(C(=O)c3cnn(-c4ccc(F)cc4F)c3C3CCN(C(=O)OC(C)(C)C)CC3)CC2)c1C | / | / | -2 | -63* | 93* | 1
Cc1ccc(S(=O)(=O)N(C)c2ccc(C)c([N+](=O)[O-])c2)cc1 | -6 | 80* | 2 | 29 | 2 | -1
Cc1cc(N(C)C)cc(C)c1/C=C/c1cc[n+](C)c2ccccc12 | / | / | / | / | 0 | /
SMILES | TRPV1 ag | TRPV1 PAM | TRHR PAM | TRPML1 blocker | TRPML1 ag | TRHR agonist
Cc1cc(Cl)ccc1OC(C)C(=O)Nc1ccccc1N1CCOCC1 (configuration not stated) | 11 | -11 | -12 | 15 | 1 | 18
COc1ccc(-c2c(C)c3ccc(O)cc3oc2=O)cc1OC | -2 | 3 | 8 | 8 | 1 | -1
CCCC(=O)N1CCN(c2nc(CC(C)C)c3c(c2C#N)CCC3)CC1 | 83* | -23 | 1 | 29 | 2 | 0
COc1ccc(/C=c2\s/c(=C/C(=O)c3ccc(C)cc3)[nH]c2=O)c(OC)c1 | 28 | 17 | 1 | -2 | ? | 54*
CCCCCCC[n+]1ccc(/C=C/c2c[nH]c3ccccc23)c2ccccc21 | / | / | / | / | 25 | /
COc1ccc(-c2cc(C(F)(F)F)nc(SCC(=O)NCc3ccc(F)cc3)n2)cc1 | / | / | 8 | 23 | 0 | 1
CC1CCN(c2ncnc3ccccc23)CC1 | 6 | -2 | -1 | 14 | 1 | 2
N#C/C(=C\c1coc2ccccc2c1=O)C(N)=S | -4 | ? | 1 | -14 | -1 | -1
COc1ccc(-c2cc(C(F)F)n3ncc(C(=O)Nc4cc(C)on4)c3n2)cc1 | 85* | -18 | 9 | 3 | 0 | 1
O=C(O)c1cc(Cl)ccc1-c1ccc(/C=C/c2cc(C(F)(F)F)[nH]c(=O)n2)o1 | 25 | -18 | -2 | 8 | 21 | 73*
Cc1cc(C)c2c(=O)cc(CSCC(=O)Nc3ccccc3Cl)[nH]c2c1 | / | / | 6 | -18 | 6 | -1
CC1=CC(C)(C)N(C(=O)CN2C(=O)CCC2=O)c2ccccc21 | 1 | -9 | -5 | -4 | 0 | 0
CNC(=S)N(CCO)Cc1cc2cc3c(cc2[nH]c1=O)OCO3 | -3 | -7 | 6 | 1 | 1 | 1
CC1CCN(S(=O)(=O)c2ccc(Cl)cc2)CC1 | 0 | -17 | 2 | -9 | 0 | -1
CCOC(=O)C1CCN(c2nc3ccccc3nc2C(C#N)C(=O)OC(C)C)CC1 (configuration not stated) | 28 | -17 | -8 | 34 | 3 | 2
CC(=O)c1cccc(NC(=O)COC(=O)c2ccccc2C)c1 | 1 | 6 | 31* | 13 | -1 | -1
CCOC(=O)c1nc(-c2ccccc2)oc1N(C)C | 3 | 0 | 30* | -2 | 1 | 0
COc1cccc(/C=C/C(=O)OCC(=O)Nc2cccc(S(=O)(=O)N3CCCCC3)c2)c1OC | 3 | 19 | 34* | -9 | 0 | 0
COc1ccc(-c2cnc(C)o2)cc1S(=O)(=O)Nc1ccc(OC(F)(F)F)cc1 | / | / | 5 | 7 | -1 | 0
O=C(CSc1ncnc2c1cnn2CCO)Nc1cccc(C(F)(F)F)c1 | 2 | 4 | 31* | -12 | 0 | 0
O=S(=O)(c1ccc2c(c1)OCCO2)N1CCN(S(=O)(=O)c2ccc(F)c(F)c2F)CC1 | / | / | 1 | / | / | -1
CCOc1cc(N(CC)CC)ccc1/C=C(/C#N)c1nc2ccccc2[nH]1 | ? | -11 | 12 | 13 | 25 | 41*
O=C1Nc2ccccc2/C1=C/c1ccccc1Cl | 2 | 10 | -2 | 5 | -2 | 0
CCCCCN1C(=O)/C(=C/c2c(N3CCc4ccccc4C3)nc3ccccn3c2=O)SC1=S | / | / | / | 16 | 4 | /
Cc1cccc(C(=O)NC2CCN(C#N)CC2)c1 | / | / | -2 | / | / | -2
